According to PubChem BioAssay AID1159580 (chemical genetic matrix, 2015):
Values joined by “and” are separate entries in the source; they are usually repeats but may differ in a detail not shown here. Equal entries are not always repeated. In all, about 5,500 compounds went through this assay and about 2,000 (36%) were called active. Inconclusive results (about 18%) are left out. Rule as the data show it: active = normalized growth mostly below about 0.91 (no sharp cut-off); inconclusive = no clear call, values can overlap the other calls; inactive = mostly above about 0.92. Some of the results follow.

Experiment: chemical genetic growth profiling, strain panel (AID 1159580);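 also: tested at 20 µM; growth read once vehicle control cultures reached saturation at 30 °C; 1 = growth at the plate median or of vehicle wells; lower values mean less growth of the strain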
Conditions: growth OD

Measured: normalized growth

COc1ccc2c(c1)c(CC(=O)O)c(C)n2C(=O)c1ccc(Cl)cc1
active: S. cerevisiae deletion strains, locus YLR221C, strain rsa3, hits give low values 0.874 | S. cerevisiae deletion strains, locus YLR320W, strain mms22, hits give low values 0.819 | S. cerevisiae deletion strains, locus YML120C, strain ndi1, hits give low values 0.874 | S. cerevisiae deletion strains, locus YNL322C, strain KRE1 (second series), hits give low values 0.64
inactive: S. cerevisiae deletion strains, locus YJR075W, strain HOC1, hits give low values 1 | S. cerevisiae deletion strains, locus YKL009W, strain mrt4, hits give low values 0.998 | S. cerevisiae deletion strains, locus YKL068W, hits give low values 0.959 | S. cerevisiae deletion strains, locus YKL085W, strain MDH1 (second series), hits give low values 0.955 | S. cerevisiae deletion strains, locus YKL085W, strain MDH1, hits give low values 0.955 | S. cerevisiae deletion strains, locus YKL160W, strain elf1, hits give low values 0.98 | S. cerevisiae deletion strains, locus YKL190W, strain CNB1, hits give low values 1.01 | S. cerevisiae deletion strains, locus YKR001C, strain vps1, hits give low values 0.993 | S. cerevisiae deletion strains, locus YKR026C, strain gcn3, hits give low values 0.983 | S. cerevisiae deletion strains, locus YKR091W, strain srl3, hits give low values 0.984 | S. cerevisiae deletion strains, locus YLL001W, strain dnm1, hits give low values 0.938 | S. cerevisiae deletion strains, locus YLL026W, hits give low values 0.988 | S. cerevisiae deletion strains, locus YLL041C, strain sdh2, hits give low values 0.986 | S. cerevisiae deletion strains, locus YLR027C, strain aat2, hits give low values 0.98 | S. cerevisiae deletion strains, locus YLR039C, strain RIC1, hits give low values 1.17 | S. cerevisiae deletion strains, locus YLR058C, strain SHM2, hits give low values 1.02 | S. cerevisiae deletion strains, locus YLR102C, strain apc9, hits give low values 0.975 | S. cerevisiae deletion strains, locus YLR113W, strain HOG1, hits give low values 0.874 | S. cerevisiae deletion strains, locus YLR258W, strain gsy2, hits give low values 0.978 | S. cerevisiae deletion strains, locus YLR262C, strain YPT6 (second series), hits give low values 0.912 | S. cerevisiae deletion strains, locus YLR262C, strain YPT6, hits give low values 1.03 | S. cerevisiae deletion strains, locus YLR268W, strain sec22, hits give low values 0.993 | S. cerevisiae deletion strains, locus YLR330W, strain CHS5, hits give low values 0.995 | S. cerevisiae deletion strains, locus YLR342W, strain FKS1 (second series), hits give low values 1.01 | S. cerevisiae deletion strains, locus YLR342W, strain FKS1, hits give low values 0.971 | S. cerevisiae deletion strains, locus YLR357W, strain rsc2, hits give low values 0.973 | S. cerevisiae deletion strains, locus YLR370C, strain arc18, hits give low values 0.943 | S. cerevisiae deletion strains, locus YLR371W, strain rom2, hits give low values 0.987 | S. cerevisiae deletion strains, locus YLR384C, strain iki3, hits give low values 0.986 | S. cerevisiae deletion strains, locus YLR418C, strain cdc73, hits give low values 0.966 | S. cerevisiae deletion strains, locus YML016C, strain PPZ1, hits give low values 1.01 | S. cerevisiae deletion strains, locus YML032C, strain rad52, hits give low values 0.999 | S. cerevisiae deletion strains, locus YML124C, strain tub3, hits give low values 0.981 | S. cerevisiae deletion strains, locus YMR058W, strain fet3, hits give low values 0.975 | S. cerevisiae deletion strains, locus YMR078C, strain ctf18, hits give low values 0.973 | S. cerevisiae deletion strains, locus YMR125W, strain sto1, hits give low values 0.975 | S. cerevisiae deletion strains, locus YMR129W, hits give low values 0.987 | S. cerevisiae deletion strains, locus YMR205C, strain PFK2, hits give low values 0.982 | S. cerevisiae deletion strains, locus YMR223W, strain ubp8, hits give low values 0.976 | S. cerevisiae deletion strains, locus YMR231W, strain pep5, hits give low values 0.988 | S. cerevisiae deletion strains, locus YMR263W, strain SAP30, hits give low values 1 and 1.01 | S. cerevisiae deletion strains, locus YMR307W, strain GAS1, hits give low values 1.02 and 1 | S. cerevisiae deletion strains, locus YNL067W, strain RPL9B, hits give low values 1 | S. cerevisiae deletion strains, locus YNL071W, strain lat1, hits give low values 0.986 | S. cerevisiae deletion strains, locus YNL175C, strain NOP13, hits give low values 1 | S. cerevisiae deletion strains, locus YNL183C, strain NPR1, hits give low values 0.931 | S. cerevisiae deletion strains, locus YNL197C, strain WHI3, hits give low values 1 | S. cerevisiae deletion strains, locus YNL209W, strain ssb2, hits give low values 0.953 | S. cerevisiae deletion strains, locus YNL224C, strain SQS1, hits give low values 0.994 | S. cerevisiae deletion strains, locus YNL233W, strain BNI4, hits give low values 1.01 | S. cerevisiae deletion strains, locus YNL248C, strain rpa49, hits give low values 0.958 | S. cerevisiae deletion strains, locus YNL250W, strain rad50, hits give low values 0.947 | S. cerevisiae deletion strains, locus YNL271C, strain bni1, hits give low values 0.955 | S. cerevisiae deletion strains, locus YNL298W, strain CLA4, hits give low values 0.944 | S. cerevisiae deletion strains, locus YNL307C, strain MCK1, hits give low values 0.986 | S. cerevisiae deletion strains, locus YNL322C, strain KRE1, hits give low values 1 | S. cerevisiae deletion strains, locus YNR049C, strain mso1, hits give low values 0.984 | S. cerevisiae deletion strains, locus YNR052C, strain pop2, hits give low values 0.99 | S. cerevisiae deletion strains, locus YOL012C, strain htz1 2.03 | S. cerevisiae deletion strains, locus YOL147C, strain pex11, hits give low values 0.981 | S. cerevisiae deletion strains, locus YOR001W, strain rrp6, hits give low values 0.926 | S. cerevisiae deletion strains, locus YOR061W, strain CKA2, hits give low values 1.01 | S. cerevisiae deletion strains, locus YOR069W, strain VPS5, hits give low values 0.996 | S. cerevisiae deletion strains, locus YOR070C, strain gyp1, hits give low values 0.977 | S. cerevisiae deletion strains, locus YOR080W, strain dia2, hits give low values 0.989 | S. cerevisiae deletion strains, locus YOR083W, strain WHI5 (second series), hits give low values 1.01 | S. cerevisiae deletion strains, locus YOR083W, strain WHI5, hits give low values 0.942 | S. cerevisiae deletion strains, locus YOR106W, strain vam3, hits give low values 0.929 | S. cerevisiae deletion strains, locus YOR136W, strain idh2, hits give low values 1 | S. cerevisiae deletion strains, locus YOR144C, strain elg1, hits give low values 0.992 | S. cerevisiae deletion strains, locus YOR184W, strain ser1, hits give low values 0.988 | S. cerevisiae deletion strains, locus YOR231W, strain MKK1, hits give low values 0.953 | S. cerevisiae deletion strains, locus YOR265W, strain rbl2, hits give low values 0.96 | S. cerevisiae deletion strains, locus YOR270C, strain vph1, hits give low values 0.957 | S. cerevisiae deletion strains, locus YOR290C, strain snf2, hits give low values 0.895 | S. cerevisiae deletion strains, locus YOR316C, strain cot1, hits give low values 0.985 | S. cerevisiae deletion strains, locus YPL051W, strain arl3, hits give low values 0.969 | S. cerevisiae deletion strains, locus YPL078C, strain atp4, hits give low values 0.975 | S. cerevisiae deletion strains, locus YPL106C, strain sse1, hits give low values 1.02 | S. cerevisiae deletion strains, locus YPL240C, strain hsp82, hits give low values 0.978 | S. cerevisiae deletion strains, locus YPL241C, strain CIN2, hits give low values 0.996 | S. cerevisiae deletion strains, locus YPL256C, strain CLN2, hits give low values 0.871 | S. cerevisiae deletion strains, locus YPR119W, strain clb2, hits give low values 0.98 | S. cerevisiae deletion strains, locus YPR141C, strain kar3, hits give low values 0.96 | S. cerevisiae deletion strains, locus YPR163C, strain tif3, hits give low values 0.981 | S. cerevisiae deletion strains, locus YPR167C, strain met16, hits give low values 0.977 | S. cerevisiae deletion strains, strain wtn01, hits give low values 0.985 | S. cerevisiae strains, strain wild type, hits give low values 1
